Data on 13 compounds can be found in PubChem BioAssay.

Experiment [1] concerns the target Nuclear receptor coactivator 3 (Homo sapiens) (UniProt Q9Y6Q9). In words: NCOA3 GAL4-fusion reporter inhibition – cell-based, luminescence, quadruplicate, confirmation (AID 588792;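 active means mean inhibition over 43.08%, the solvent-only control mean plus 3 SD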;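 further: 0% = DMSO treated cells and 100% = gossypol at 36 µM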). The following applies: HEK293 GAL4-SRC3 luciferase reporter, at 3.6 µM, active compounds read high. A general note: A reporter such as luciferase makes a cellular process visible.
Experiment [2] relates to transactivating tegument protein VP16 (Human herpesvirus 1), Gal4-VP16 luciferase reporter. In words: repression of VP16-driven luciferase reporter – cell-based, luminescence, high throughput, counter-screen for SRC3 inhibitor project (AID 588794; in the data active means inhibition above about 30%). The following applies: mammalian cells, at 3.6 µM, active compounds read high.
Experiment [3] concerns the target Nuclear receptor coactivator 1 (Homo sapiens) (UniProt Q15788). In words: NCOA1 GAL4-fusion reporter inhibition – cell-based, luminescence, quadruplicate, confirmation (AID 588820).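 Further: 0% = DMSO wells and 100% = gossypol 36 µM treated wells.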 The following applies: HEK293 GAL4-SRC1 luciferase reporter, at 3.6 µM, active compounds read high.
Experiment [4] can be described thus: repression of VP16-driven luciferase reporter – cell-based, luminescence, high throughput, counter-screen for SRC1 inhibitor project (AID 588824; in the data active means inhibition above about 25%). The following applies: cell-based VP16 transactivation luciferase luminescence; at 3.6 µM; active compounds read high.
Experiment [5] can be described thus: StAR promoter reporter inhibitors, counter-screen for LRH-1 inverse agonist project, cell-based, luminescence, high throughput (AID 651611; in the data active means inhibition above about 28%). The following applies: StAR promoter luciferase reporter counterscreen, at 3.6 µM, active compounds read high. (The purpose of a counterscreen is to sort out artefacts and off-target activity.)
For experiment [6], the target named is Nuclear receptor subfamily 5 group A member 2 (Homo sapiens) (UniProt O00482). In words: NR5A2 activity suppression in reporter cells – cell-based, luminescence, confirmation (AID 651613; in the data active means inhibition above about 42%;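 further: HEK293T cells co-transfected with LRH-1 and StAR promoter luciferase reporter; 0% = vehicle wells and 100% = parental cells lacking receptor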). The following applies: cell-based LRH-1 luciferase reporter, inverse agonism; at 3.6 µM; active compounds read high.
Nuclear receptor subfamily 5 group A member 2 (Homo sapiens), sequence (O00482 whole entry, looked up): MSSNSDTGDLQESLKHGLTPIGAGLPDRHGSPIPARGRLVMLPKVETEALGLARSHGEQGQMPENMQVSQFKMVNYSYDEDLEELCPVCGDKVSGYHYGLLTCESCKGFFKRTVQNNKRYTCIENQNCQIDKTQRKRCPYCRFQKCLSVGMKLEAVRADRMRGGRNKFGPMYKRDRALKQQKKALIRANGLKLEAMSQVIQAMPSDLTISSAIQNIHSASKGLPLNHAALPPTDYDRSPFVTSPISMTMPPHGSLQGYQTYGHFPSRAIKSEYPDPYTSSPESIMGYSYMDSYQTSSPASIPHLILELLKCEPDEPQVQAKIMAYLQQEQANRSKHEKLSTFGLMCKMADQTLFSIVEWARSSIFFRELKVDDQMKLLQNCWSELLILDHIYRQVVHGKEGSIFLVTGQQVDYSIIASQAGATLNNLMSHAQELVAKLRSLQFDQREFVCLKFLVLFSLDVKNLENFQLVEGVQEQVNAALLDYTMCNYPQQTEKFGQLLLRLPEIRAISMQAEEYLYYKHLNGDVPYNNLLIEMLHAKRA
Experiment [7] addresses Steroidogenic factor 1 (Homo sapiens) (UniProt Q13285). In words: inverse agonism at SF1 nuclear receptor – cell-based, luminescence, high throughput, counter-screen for LRH-1 inverse agonist project (AID 651614; in the data active means inhibition above about 44%;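 further: cells cotransfected with StAR promoter reporter and SF1 expression vector; 0% = vehicle on cells with receptor and 100% = vehicle on cells lacking receptor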). The following applies: cell-based SF1 luciferase reporter, at 3.6 µM, active compounds read high.
Experiment [8] is described as follows: compounds suppressing VP16-driven luciferase signal – cell-based, luminescence, high throughput, counter-screen for LRH-1 inverse agonist project (AID 651615; in the data active means inhibition above about 33%). The following applies: Gal4-VP16 luciferase reporter cells, at 3.6 µM, active compounds read high.
The test system of experiment [9] is transactivating tegument protein VP16 (Human herpesvirus 1). In words: compounds suppressing VP16-driven luciferase signal – cell-based, luminescence, single concentration, counter-screen for SRC2 inhibitor project (AID 652007; in the data active means inhibition above about 36%). The following applies: cell-based VP16 transactivation luciferase reporter, at 8.9 µM, active compounds read high.
Experiment [10] concerns the target Nuclear receptor coactivator 2 (Homo sapiens) (UniProt Q15596). Kind of experiment: inhibition of GAL4-SRC2 driven luciferase expression – cell-based, luminescence, HEK293, triplicate, confirmation (AID 652008;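 active means mean inhibition above 46.5%, the solvent-only control mean plus 3 SD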;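 further: 0% = DMSO-treated cells and 100% = Gossypol at 36 µM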). The following applies: HEK293 GAL4-SRC2 luciferase reporter, at 8.9 µM, active compounds read high.

A number with no mark means an inactive call. Activity calls are given as the source filed them.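 How the source made its calls, unless noted: active means mean inhibition above 46.68%, the untreated control wells mean plus 3 SD; inactive means the rest.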

Nuclear receptor coactivator 1 (Homo sapiens), sequence (Q15788 whole entry, looked up, the tested form may be a part): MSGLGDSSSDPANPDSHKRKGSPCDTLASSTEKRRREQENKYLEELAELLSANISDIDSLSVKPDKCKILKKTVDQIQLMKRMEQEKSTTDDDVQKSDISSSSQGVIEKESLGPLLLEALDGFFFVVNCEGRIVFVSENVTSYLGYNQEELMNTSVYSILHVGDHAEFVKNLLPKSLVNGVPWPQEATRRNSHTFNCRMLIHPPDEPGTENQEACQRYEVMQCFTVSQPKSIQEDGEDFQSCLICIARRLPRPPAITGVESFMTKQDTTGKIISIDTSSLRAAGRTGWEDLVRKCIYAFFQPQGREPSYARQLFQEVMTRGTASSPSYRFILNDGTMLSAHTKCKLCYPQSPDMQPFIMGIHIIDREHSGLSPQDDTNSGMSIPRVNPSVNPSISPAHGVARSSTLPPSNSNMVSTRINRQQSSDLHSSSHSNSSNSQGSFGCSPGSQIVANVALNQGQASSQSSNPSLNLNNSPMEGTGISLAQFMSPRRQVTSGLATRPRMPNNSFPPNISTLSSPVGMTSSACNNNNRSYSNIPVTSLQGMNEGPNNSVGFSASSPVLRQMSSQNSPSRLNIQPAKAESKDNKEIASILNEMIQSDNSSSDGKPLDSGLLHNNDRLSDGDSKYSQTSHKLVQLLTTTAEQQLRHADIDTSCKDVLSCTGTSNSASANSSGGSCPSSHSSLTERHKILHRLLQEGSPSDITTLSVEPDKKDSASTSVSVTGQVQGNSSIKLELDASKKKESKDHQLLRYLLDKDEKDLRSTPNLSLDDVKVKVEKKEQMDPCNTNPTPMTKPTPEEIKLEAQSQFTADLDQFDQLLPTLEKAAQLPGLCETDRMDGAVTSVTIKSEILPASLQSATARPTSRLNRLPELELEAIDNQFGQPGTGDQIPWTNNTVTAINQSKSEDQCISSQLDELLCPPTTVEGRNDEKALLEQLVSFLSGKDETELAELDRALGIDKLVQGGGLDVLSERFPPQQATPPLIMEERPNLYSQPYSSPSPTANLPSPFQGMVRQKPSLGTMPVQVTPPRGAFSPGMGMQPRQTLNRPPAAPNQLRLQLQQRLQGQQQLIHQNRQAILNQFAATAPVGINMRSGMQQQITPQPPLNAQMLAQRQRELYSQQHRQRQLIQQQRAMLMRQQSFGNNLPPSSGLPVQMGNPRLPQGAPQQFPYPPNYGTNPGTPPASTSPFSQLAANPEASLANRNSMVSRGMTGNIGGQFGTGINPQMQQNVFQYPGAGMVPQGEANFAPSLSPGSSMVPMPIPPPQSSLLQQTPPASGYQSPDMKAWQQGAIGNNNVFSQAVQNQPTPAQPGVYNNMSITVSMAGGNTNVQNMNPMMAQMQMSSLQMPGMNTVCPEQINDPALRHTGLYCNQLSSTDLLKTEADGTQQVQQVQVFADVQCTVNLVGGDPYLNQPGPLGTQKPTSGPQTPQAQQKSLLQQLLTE
Nuclear receptor coactivator 2 (Homo sapiens), sequence (Q15596 whole entry, looked up, the tested form may be a part): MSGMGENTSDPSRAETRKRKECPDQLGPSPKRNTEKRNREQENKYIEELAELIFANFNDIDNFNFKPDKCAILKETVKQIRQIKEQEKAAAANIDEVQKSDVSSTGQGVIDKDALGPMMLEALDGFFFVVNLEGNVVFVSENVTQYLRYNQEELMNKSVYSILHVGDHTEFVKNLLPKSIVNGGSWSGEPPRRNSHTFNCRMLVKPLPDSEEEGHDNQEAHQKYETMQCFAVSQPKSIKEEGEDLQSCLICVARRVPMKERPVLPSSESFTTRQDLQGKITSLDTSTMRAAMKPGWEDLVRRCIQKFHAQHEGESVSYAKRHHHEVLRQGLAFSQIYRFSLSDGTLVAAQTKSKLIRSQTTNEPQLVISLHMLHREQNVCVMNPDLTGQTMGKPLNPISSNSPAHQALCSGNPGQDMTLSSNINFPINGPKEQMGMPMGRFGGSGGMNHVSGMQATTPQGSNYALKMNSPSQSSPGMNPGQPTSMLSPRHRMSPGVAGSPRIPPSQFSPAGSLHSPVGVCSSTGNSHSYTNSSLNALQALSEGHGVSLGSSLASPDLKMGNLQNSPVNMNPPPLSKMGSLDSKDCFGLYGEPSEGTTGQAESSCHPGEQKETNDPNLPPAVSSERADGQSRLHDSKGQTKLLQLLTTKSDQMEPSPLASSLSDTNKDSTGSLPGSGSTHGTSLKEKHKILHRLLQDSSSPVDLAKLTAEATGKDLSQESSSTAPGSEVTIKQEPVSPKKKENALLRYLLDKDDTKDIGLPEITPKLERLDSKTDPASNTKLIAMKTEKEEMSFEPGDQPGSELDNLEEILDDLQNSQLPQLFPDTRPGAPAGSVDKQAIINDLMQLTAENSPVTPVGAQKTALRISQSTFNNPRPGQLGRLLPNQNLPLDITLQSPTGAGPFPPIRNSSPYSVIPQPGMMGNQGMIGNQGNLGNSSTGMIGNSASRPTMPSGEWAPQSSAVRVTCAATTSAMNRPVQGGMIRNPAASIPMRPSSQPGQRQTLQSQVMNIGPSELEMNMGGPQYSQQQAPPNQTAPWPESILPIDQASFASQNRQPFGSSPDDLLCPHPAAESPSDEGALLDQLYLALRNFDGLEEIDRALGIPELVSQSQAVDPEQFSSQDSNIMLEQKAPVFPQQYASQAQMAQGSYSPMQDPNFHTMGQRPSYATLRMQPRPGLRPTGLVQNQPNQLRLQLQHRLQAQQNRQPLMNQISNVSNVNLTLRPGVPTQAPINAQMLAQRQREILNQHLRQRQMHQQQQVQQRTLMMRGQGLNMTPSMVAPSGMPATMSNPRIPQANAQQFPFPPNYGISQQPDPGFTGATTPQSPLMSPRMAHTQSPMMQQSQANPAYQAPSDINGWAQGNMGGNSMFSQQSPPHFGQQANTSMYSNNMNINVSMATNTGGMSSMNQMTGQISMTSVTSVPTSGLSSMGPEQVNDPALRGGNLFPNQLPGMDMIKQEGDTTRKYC
Steroidogenic factor 1 (Homo sapiens), sequence (Q13285 whole entry, looked up, the tested form may be a part): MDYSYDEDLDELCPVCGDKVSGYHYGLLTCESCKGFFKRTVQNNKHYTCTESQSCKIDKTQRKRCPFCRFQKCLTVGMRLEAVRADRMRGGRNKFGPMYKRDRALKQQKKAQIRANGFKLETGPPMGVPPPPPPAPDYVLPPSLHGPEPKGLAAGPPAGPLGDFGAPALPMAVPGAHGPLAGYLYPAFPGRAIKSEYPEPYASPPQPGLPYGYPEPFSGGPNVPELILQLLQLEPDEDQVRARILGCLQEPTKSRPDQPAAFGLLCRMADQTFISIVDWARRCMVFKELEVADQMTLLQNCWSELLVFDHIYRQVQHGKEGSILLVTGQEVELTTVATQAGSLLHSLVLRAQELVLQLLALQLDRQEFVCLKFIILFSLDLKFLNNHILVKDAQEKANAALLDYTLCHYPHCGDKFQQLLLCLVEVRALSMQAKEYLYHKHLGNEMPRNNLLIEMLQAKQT

Consider `COc1ccc(CC2C(=O)NC(C)C(=O)N(C)C3Cc4ccc(cc4)Oc4cc(ccc4O)CC(C(=O)NC(C)C(=O)NC(C)C(=O)N2C)N(C)C3=O)cc1` (stereo not given), for which the inhibition – broadly, the drop in the measured response relative to a control, in per cent – was 97.6% (active) in experiment [1]; 96.4% (active) in experiment [2]; 90.6% (active) in [3]; 95% (active) in experiment [4]; 96% (active) in [5]; 110% (active) in experiment [6]. For the same compound, the inhibition was 98.6% (active) in experiment [7], 97.2% (active) in experiment [8], 82.2% (active) in experiment [9] and 76.9% (active) in [10].
For `CC(C)c1ccc(/C=C(\c2nc3ccccc3[nH]2)S(=O)(=O)c2ccccc2)cc1`, the inhibition was 54.2% (active) in experiment [1]; 39.6% (active) in experiment [2]; -0.35% in experiment [3]; 24.9% in experiment [4]; 33.9% (active) in [5]; 54.6% (active) in experiment [6]. In addition, the inhibition in experiment [7] was 54.7% (active); in experiment [8] it was 46.6% (active); in [9], 36.6% (active); in experiment [10] it was 49.3% (active).
For the compound `Cc1ccc(C(=O)O/N=C(\N)c2ccccn2)c(Cl)c1`, the inhibition in experiment [1] is 28.7%; in experiment [2] it was 11.1%; in experiment [3], -47.4%; in experiment [4], -23.7%; in experiment [5], -22.8%; in experiment [6] it was -86.9%. In addition, the inhibition in experiment [7] was 4.43%; in [8] it was -54.1%; in experiment [9], 50.6% (active); in experiment [10], 70.8% (active).
On to `COc1cc(OC)cc(-c2cc3nc(C)c(CCC(=O)O)c(C)n3n2)c1`, for which the inhibition in experiment [1] was 66.4% (active); in experiment [2] it was 69.9% (active); in [3] it was 55.8% (active); in experiment [4] it was 64.1% (active); in experiment [5], 64.9% (active); in experiment [6], 76.4% (active). For the same compound, the inhibition in experiment [7] is 71% (active); in experiment [8], 69% (active); in [9], 89.9% (active); in [10], 93.3% (active).
For the compound `CC(=O)NC(c1ccc(C(C)C)cc1)c1ccc2cccnc2c1O` (stereo not given), the inhibition in [1] is 74.3% (active); in experiment [2] it was 58.4% (active); in experiment [3], 65.9% (active); in experiment [4], 60.9% (active); in experiment [5], 89.1% (active); in experiment [6], 105% (active). For the same compound, the inhibition in [7] was 86.2% (active); in experiment [8], 75% (active); in experiment [9], -23.1%; in experiment [10], 26.8%.
`Cc1cc(C(=O)Nc2ccc(Cl)cc2)c(C)n1-c1ccccc1`: the inhibition is 74.9% (active) in [1]; 69.7% (active) in experiment [2]; 60.1% (active) in [3]; 50.3% (active) in [4]; 70% (active) in [5]; 38% in experiment [6]. Moreover, the inhibition in experiment [7] is 71.7% (active); in [8], 55.4% (active); in experiment [9], 82.5% (active); in experiment [10], 85.7% (active).
`O=C(NCCc1ccccc1)c1ccc2c(c1)OCCO2`: the inhibition was 41.6% in experiment [1]; 11.9% in [2]; -81.6% in [3]; 0.41% in experiment [4]; 29.6% (active) in experiment [5]; -10.6% in experiment [6]. Also, the inhibition in experiment [7] was 42%; in [8] it was 7.34%; in experiment [9], 44.1% (active); in experiment [10] it was 77.7% (active).
`CCOc1c(Br)cc(CNc2ccc3c(c2)OCCO3)cc1OC`: the inhibition is 14.5% in experiment [1]; 8.55% in experiment [2]; -25.8% in experiment [3]; 9.33% in experiment [4]; 3.55% in experiment [5]; 3.36% in experiment [6]. For the same compound, the inhibition is 19.9% in experiment [7], 26.2% in experiment [8], -28.8% in experiment [9] and 21.9% in experiment [10].
`Cc1cc(C(=O)COC(=O)c2ccccc2Br)c(C)n1CC1CCCO1` (stereo not given): the inhibition is 77.5% (active) in experiment [1]; 71.7% (active) in [2]; 60.3% (active) in experiment [3]; 51.9% (active) in [4]; 57.3% (active) in experiment [5]; 20.4% in experiment [6]. Moreover, the inhibition in [7] is 51% (active); in experiment [8] it was 48.6% (active); in experiment [9] it was 66.2% (active); in experiment [10], 90.6% (active).
As for `CSC1SCC2C(=O)N(C)C(C(C)C)C(=O)OCC(NC(=O)c3cnc4ccccc4n3)C(=O)NC(C)C(=O)N(C)C1C(=O)N(C)C(C(C)C)C(=O)OCC(NC(=O)c1cnc3ccccc3n1)C(=O)NC(C)C(=O)N2C` (stereo not given), the inhibition in [1] is 96.8% (active); in [2], 96.7% (active); in experiment [3] it was 85.7% (active); in experiment [4], 96.8% (active); in [5] it was 86.5% (active); in [6], 107% (active). The inhibition in experiment [7] was 97.1% (active); in experiment [8], 97.3% (active); in [9], 62.2% (active); in experiment [10] it was 51.1% (active).
With `CCOc1ccccc1-n1c(SCC(=O)Nc2ccccc2C(=O)O)nc2ccccc2c1=O`, the inhibition in [1] is 36.2%; in experiment [2], 26%; in [3], 16.8%; in [4], 14.7%; in experiment [5], 16%; in experiment [6] it was -6.48%. Besides, the inhibition is 9.06% in experiment [7], -14.2% in [8], 30.9% in experiment [9] and 49.9% (active) in [10].
Regarding `COc1cccc(-c2nnc3n2N=C(C(C)(C)C)CS3)c1`, the inhibition was 89.1% (active) in [1]; 64.5% (active) in [2]; 72.3% (active) in experiment [3]; 71.4% (active) in experiment [4]; 56.7% (active) in experiment [5]; 64.9% (active) in [6]. Further, the inhibition in [7] is 60.9% (active); in experiment [8] it was 75.4% (active); in [9], 26.6%; in [10], 73.7% (active).
Take `COc1ccc(CNC(=O)c2cccc3c(-c4cccc(C(N)=O)c4)coc23)cc1OC`: the inhibition was 30.4% in experiment [1]; 52% (active) in experiment [2]; 3.09% in experiment [3]; 50.2% (active) in [4]; 62.9% (active) in experiment [5]; 69.7% (active) in experiment [6]. Besides, the inhibition in [7] was 68.7% (active); in experiment [8] it was 73.6% (active); in experiment [9] it was 34.4%; in experiment [10], 37.8%.
